“And” between values parts separate entries of the source, which are not always exact repeats. Equal entries are not always repeated. Inconclusive results are not listed. Where a call stands in place of a potency, no number is given. The source made the active and inactive calls. Calls come from the whole dose curve; as a rule, active = well fitted inhibition curve with a large enough effect; inconclusive = small, poorly fitted or top-dose-only effect, or effect the other way; inactive = flat fitted curve, though single readings scatter.
Assay: qHTS Assay Multiplex Screening to Identify Dual Action Probes in a Cell Model of Huntington: Cytoprotection (Protease relase)
Conditions: PC12 HttQ103 cells, Cytotox-Glo protease release, 40 h; series mostly up to 46.1 µM
Procedure, shortened: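 Cytotox-Glo luminescence of released protease served as the cytoprotection readout. Compounds were added alongside 100 nM final tebufenozide to PC12 cells carrying ecdysone-inducible GFP-tagged HTT exon 1 with 103 glutamines.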

Compound | Potency
COc1ccc(C2=Nc3cc(C)ccc3OC2)cc1 | 11.2 µM (active)
Cn1nnnc1Sc1ncnc2scc(-c3ccc[nH]3)c12 | 8.91 µM (active)
Cc1[nH]nc2c1C(c1cccc(O)c1)C1=C(CC(C)(C)CC1=O)N2 (stereo not drawn) | inactive
CCN(Cc1ccncc1)C(=O)c1cc(Br)cc(Br)c1O | inactive
O=C(Nc1ccccc1)C1=C(O)CC(c2ccco2)CC1=Nc1ccccc1 (stereo not drawn) | inactive
Cc1noc(C)c1COC(=O)Cc1ccc(Cl)cc1 | inactive
COc1cccc(-c2csc3ncnc(Sc4nnnn4C)c23)c1 | 7.08 µM (active)
Cc1cccc(OCc2nc(C)cc(=O)[nH]2)c1 | 10 µM (active)
O=C1Cc2c([nH]c3ccc(Br)cc23)-c2ccccc2N1 | 2.24 µM (active) and 3.55 µM (active)
Cn1c(C(=O)N2CCN(c3ccc(Cl)cc3)CC2)cc2c(=O)[nH]c3ccccc3c21 | inactive
Cc1cc(C)nc(Sc2nc(C)nc3c2oc2ccccc23)n1 | inactive
O=C(O)c1cccc(COc2ccc(CO)cc2Cl)c1 | 0.501 µM (active)
O=C(NCc1ccco1)c1cc2ccc(O)cc2oc1=O | 2.82 µM (active)
O=C(CN1CCN(c2ccccn2)CC1)NC1CCCC1 | inactive
O=C(Nc1nc(-c2ccc(-c3ccccc3)cc2)cs1)C1CCCO1 (stereo not drawn) | 11.2 µM (active)
NC(=O)c1sc2nccc(Nc3ccccc3)c2c1N | inactive
O=C(NCN1C(=O)C2C3C=CC(C3)C2C1=O)Nc1ccccn1 (stereo not drawn) | inactive
O=c1c2ccccc2nnn1CSc1ncnc2ccccc12 | inactive
Cn1nnnc1Sc1ncnc2scc(-c3ccccc3)c12 | 2.82 µM (active) and 7.94 µM (active)
Cc1nnc(C)n1/N=C/c1cc(Br)cc(Br)c1O | inactive
CN1C(=O)NC(NC(=O)c2cccs2)(C(F)(F)F)C1=O (stereo not drawn) | inactive
COc1cccc(C(=O)Nc2ccc(F)c(F)c2F)c1 | 7.08 µM (active)
CCCCCCCCNc1ncnc2ccccc12 | inactive

From PubChem BioAssay AID2669 (National Center for Advancing Translational Sciences (NCATS), 2010)
